Experiment [1] concerns Wnt5a (protein binding on small-molecule microarray). The experiment in a line: small molecules binding Wnt5a protein – biophysical, small-molecule microarray, 635/667 nm fluorescence, primary screen (AID 1142).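 Further: fluorescence read at 667 nm with signal to noise per printed feature.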 The following applies: 635 nm fluorescence, higher = more signal.
Experiment [2] in a line: ATP-based viability of Huh7 replicon cells – cell-based, CellTiter-Glo luminescence, basal, 48 h, cytotoxicity control for HCV replication inhibitor project, primary screen (AID 1143).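 Further: Huh7 hepatoma cells carrying a hepatitis C replication reporter with no stimulus; test concentration not given here.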 The following applies: higher = more signal, called active from +8 up or from −8 down.
Experiment [3] is described as follows: Pseudomonas biofilm growth suppression – PAO1 strain, BacTiter-Glo luminescence, LB-PBS, primary screen (AID 1144). The following applies: P. aeruginosa PAO1 biofilm, 12 h, higher = more signal.
A short description of experiment [4]: basal CRE-LacZ reporter activity in PC12 – cell-based, unstimulated, primary screen (AID 1145). The following applies: no forskolin, luminescence, 4.5 h, higher = more signal, called active from +8 up or from −8 down.
Experiment [5] can be described thus: forskolin-driven CRE-LacZ activity in PC12 – cell-based, CRE-LacZ reporter, forskolin-stimulated, primary screen (AID 1146).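 Further: PC12 cells with 6xCRE LacZ reporter stimulated by forskolin 10 µM; beta-galactosidase reporter signal reflecting CREB driven transcription.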 The following applies: luminescence, 4.5 h, higher = more signal, called active from +8 up or from −8 down.
Experiment [6] deals with Streptavidin (Streptomyces avidinii) (UniProt P22629). Briefly: compounds binding control protein streptavidin – biophysical, small-molecule microarray, 635/667 nm fluorescence, artefact control for SMM compound annotation, primary screen (AID 1147).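 Further: signal reflects streptavidin binding to arrayed compounds as a control protein.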 Conditions: higher = more signal.
Streptavidin (Streptomyces avidinii), sequence (P22629 whole entry, looked up): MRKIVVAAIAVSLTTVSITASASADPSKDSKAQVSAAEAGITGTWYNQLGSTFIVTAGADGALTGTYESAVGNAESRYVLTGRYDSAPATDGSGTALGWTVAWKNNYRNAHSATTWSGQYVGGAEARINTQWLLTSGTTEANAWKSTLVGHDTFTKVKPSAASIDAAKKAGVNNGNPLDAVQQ
The nature of experiment [7]: probe aInhba binding on compound microarray – biochemical, small-molecule microarray, 635/667 nm fluorescence, primary screen (AID 1148).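 Further: score merges 667nm spot fluorescence with signal-to-noise for antibody binding to printed compounds.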 Conditions: higher = more signal.
The target of experiment [8] is Torsin-1A (Homo sapiens) (UniProt O14656). Briefly: TOR1A wild-type binding on microarray – cell lysate, small-molecule microarray, lysate, 635/667 nm, primary screen (AID 1149). The following applies: COS7 hTOR1A-WT lysate, 635 nm fluorescence, higher = more signal.
Torsin-1A (Homo sapiens), sequence (O14656 whole entry, looked up): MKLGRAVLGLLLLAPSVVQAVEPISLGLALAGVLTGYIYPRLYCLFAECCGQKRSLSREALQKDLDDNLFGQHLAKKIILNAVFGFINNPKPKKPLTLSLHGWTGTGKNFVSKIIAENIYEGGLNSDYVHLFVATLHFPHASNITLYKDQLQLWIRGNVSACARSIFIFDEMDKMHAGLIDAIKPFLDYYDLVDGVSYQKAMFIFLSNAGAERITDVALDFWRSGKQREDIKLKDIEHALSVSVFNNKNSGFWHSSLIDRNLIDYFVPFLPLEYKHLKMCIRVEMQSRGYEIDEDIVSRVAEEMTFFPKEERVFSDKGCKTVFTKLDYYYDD
For experiment [9] the target is unchanged. Briefly: torsin A mutant lysate binding on microarrays – cell lysate, small-molecule microarray, COS7 lysate, 635/667 nm fluorescence, primary screen (AID 1150).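 Further: score pools 667 nm emission and signal to noise measuring lysate protein binding.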 Conditions: COS7 hTOR1A mutant lysate, 635 nm fluorescence, higher = more signal.
For experiment [10], the system named is Sonic hedgehog protein (Shh). Briefly: Sonic hedgehog microarray binding compounds – biochemical, small-molecule microarray, 635/667 nm fluorescence, primary screen (AID 1151).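 Further: Shh protein binding to compounds spotted on small-molecule microarray slides; score combines spot fluorescence intensity with signal-to-noise across triplicate slides.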 The following applies: 635 nm fluorescence, higher = more signal.

Activity calls are given as the source filed them. Unless noted, how the calls were made is not given here.

`CCOC(=O)C[C@H]1[C@H](OC(=O)c2ccc(C(=O)c3ccccc3)cc2)[C@@H](NC(=O)c2ccc3ccccc3n2)c2cc(OCCCO)ccc2N1C(=O)Cc1ccc(OC)cc1`: the composite z-score is -0.126 in experiment [1]; 0.982 in experiment [6]; -0.0521 in [7]; -0.077 in the experiment with Torsin-1A (Homo sapiens) [8]; 0.292 in the experiment with Torsin-1A (Homo sapiens) [9]; -0.381 in experiment [10]. The z-score in experiment [2] is -0.124 (inactive); in experiment [3] it was 0.458 (inactive); in experiment [4] it was -0.215 (inactive); in experiment [5], -0.357 (inactive).

For the molecule `CC(C)NC(=O)[C@@]1(c2ccc([N+](=O)[O-])cc2)CC(=O)N(C2CCCCC2)[C@@H]1c1ccc(CO)cc1`, the composite z-score in experiment [1] was 0.34; in experiment [6] it was 0.119; in experiment [7], -0.12; with Torsin-1A (Homo sapiens) [8], 0.574; in the experiment with Torsin-1A (Homo sapiens) [9], 0.5; in experiment [10], 1.68. Also, the z-score in experiment [2] was -2.26 (inactive); in experiment [3] it was -0.177 (inactive); in experiment [4] it was 1.09 (inactive); in experiment [5], -0.0351 (inactive).

On to `COc1ccc(C(=O)Nc2ccc(CN3C(=O)[C@]4(O[C@H](CC(=O)N5Cc6ccccc6C[C@H]5CO)[C@@H]([Si](C)(C)c5ccc(OC)cc5)[C@@H]4C)c4ccccc43)cc2)cc1`, for which the composite z-score was 0.307 in [1]; 0.134 in experiment [6]; -0.132 in [7]; 0.851 in the experiment with Torsin-1A (Homo sapiens) [8]; 0.93 in the experiment with Torsin-1A (Homo sapiens) [9]; 2.04 in [10]. Also, the z-score in experiment [2] was -3.81 (inactive); in [3], 0.556 (inactive); in [4] it was -0.011 (inactive); in [5], -0.6 (inactive).

On to `O=C(C1N=C(c2ccc(OCCCO)cc2)N(c2ccccc2)O1)N1CCCCC1` (stereo not given), for which the composite z-score in experiment [1] worked out at 0.296; in [6], 1.56; in [7], 0.271; in the experiment with Torsin-1A (Homo sapiens) [8], 0.407; with Torsin-1A (Homo sapiens) [9], 0.854; in experiment [10], 0.17. Further, the z-score in [2] was -0.163 (inactive); in [3], 1.52 (inactive); in [4] it was 0.0918 (inactive); in experiment [5], 1.91 (inactive).

As to `O=C1OCCC/C=C\[C@H]2OC34C=CCN(c5ccc6ccccc6c5)C(=O)[C@H]3N(CCO)C(=O)[C@@H]4C12` (stereo not given in full), the composite z-score is -0.325 in [1]; -1.2 in experiment [6]; -0.299 in experiment [7]; -0.427 in the experiment with Torsin-1A (Homo sapiens) [8]; -0.839 with Torsin-1A (Homo sapiens) [9]; -0.59 in [10]. The z-score in experiment [2] was 0.43 (inactive); in [3], 0.515 (inactive); in experiment [4], 0.601 (inactive); in [5], -0.183 (inactive).

For `COc1cc2c(cc1O)C(C1CC1)N(C)CC2` (stereo not given), the composite z-score in [1] is -0.201; in [6], -0.991; in [7], -0.203; with Torsin-1A (Homo sapiens) [8] it was -0.829; with Torsin-1A (Homo sapiens) [9] it was -1.04; in [10], -0.314. The z-score in experiment [2] is -0.426 (inactive); in experiment [3] it was 0.991 (inactive); in experiment [4], 0.479 (inactive); in experiment [5] it was -1.44 (inactive).

For the molecule `CC(C)C(CO)N1C(=O)[C@@H]2C3C(=O)OCCC/C=C\[C@H]3OC23C=CCN(c2ccc4ccccc4c2)C(=O)[C@@H]13` (stereo not given in full), the composite z-score in experiment [1] was -0.4; in experiment [6], -0.537; in experiment [7], -0.0695; with Torsin-1A (Homo sapiens) [8], -1.83; with Torsin-1A (Homo sapiens) [9], -0.801; in experiment [10], 0.41. Besides, the z-score in [2] is -0.567 (inactive); in [3], 1.09 (inactive); in experiment [4] it was -0.761 (inactive); in experiment [5], -0.137 (inactive).

On to `COCCOC(=O)N1C(=O)[C@@]2(c3cc(C#CC4=CCCCC4)ccc31)[C@H](C(=O)Nc1nc3ccccc3s1)[C@H]1C(=O)O[C@H](c3ccccc3)[C@H](c3ccccc3)N1[C@@H]2c1ccc(O)cc1`, for which the composite z-score in experiment [1] was 0.381; in [6], 1.25; in [7] it was -0.0178; with Torsin-1A (Homo sapiens) [8] it was 1.15; with Torsin-1A (Homo sapiens) [9], 0.358; in experiment [10], 2.06. Besides, the z-score is -0.67 (inactive) in [2], 0.288 (inactive) in [3], 0.532 (inactive) in [4] and 0.817 (inactive) in experiment [5].

Consider `CC(C)=C1C(=O)C(c2ccccc2)=C2CN3C(=O)N(CCc4ccccc4)C(=O)[C@]3(Cc3ccc(C(F)(F)F)cc3)[C@H]21`, for which the composite z-score in experiment [1] was -0.199; in experiment [6], 0.37; in experiment [7] it was 0.23; with Torsin-1A (Homo sapiens) [8] it was -0.0473; with Torsin-1A (Homo sapiens) [9], -0.336; in [10], -1.18. The z-score in experiment [2] was -0.28 (inactive); in experiment [3] it was 0.408 (inactive); in experiment [4] it was 0.966 (inactive); in experiment [5], 0.96 (inactive).

As to `COCCOC(=O)N1C(=O)[C@@]2(c3cc(C#CCCO)ccc31)[C@H](C(=O)Nc1nc3ccccc3s1)[C@H]1C(=O)O[C@H](c3ccccc3)[C@H](c3ccccc3)N1[C@@H]2c1ccc(O)cc1`, the composite z-score in experiment [1] was 0.73; in [6] it was 0.809; in experiment [7] it was 0.279; with Torsin-1A (Homo sapiens) [8], 0.772; with Torsin-1A (Homo sapiens) [9] it was 0.833; in [10], 1.06. The z-score in experiment [2] is -1.16 (inactive); in experiment [3], 0.263 (inactive); in [4] it was -0.168 (inactive); in experiment [5], 2.14 (inactive).

As to `CN(C)CCCCCCNC(=O)[C@@H]1C[C@@H]2C(=O)N3CCC[C@H]3C(=O)N2[C@@H]1c1cccc(OCCO)c1`, the composite z-score in experiment [1] is 0.697; in experiment [6], 0.656; in [7], 1.06; in the experiment with Torsin-1A (Homo sapiens) [8], 1.99; with Torsin-1A (Homo sapiens) [9], 1.43; in [10], 1.54. Besides, the z-score is -0.0705 (inactive) in [2], 0.15 (inactive) in experiment [3], 0.151 (inactive) in [4] and 0.766 (inactive) in experiment [5].

As for `CO[C@H]1O[C@H](CO)[C@@H](OC(=O)Nc2ccc(Br)cc2)[C@@H]2OC(=O)[C@@H](Cc3ccccc3)C/C=C/C[C@H](Cc3ccccc3)C(=O)O[C@@H]12`, the composite z-score was 0.891 in experiment [1]; -0.0062 in [6]; 0.115 in [7]; 0.048 with Torsin-1A (Homo sapiens) [8]; 0.91 in the experiment with Torsin-1A (Homo sapiens) [9]; 0.0376 in [10]. Further, the z-score is -5.16 (inactive) in experiment [2], -0.435 (inactive) in experiment [3], -0.263 (inactive) in experiment [4] and -0.396 (inactive) in experiment [5].

On to `C=CC[C@@H](OC(=O)Nc1ccc(SC)cc1)c1ccc(O)c(F)c1`, for which the composite z-score is 0.175 in [1]; -0.192 in [6]; -0.0468 in experiment [7]; 0.26 with Torsin-1A (Homo sapiens) [8]; 0.163 with Torsin-1A (Homo sapiens) [9]; 1.87 in experiment [10]. In addition, the z-score is -0.77 (inactive) in [2], -1.57 (inactive) in [3], 9.49 (active) in experiment [4] and 3.13 (inactive) in [5].

For the molecule `CCOC(=O)C1=C[C@@H](C(C)(C)C)N(S(=O)(=O)c2ccc(C)cc2)[C@H]1c1cccc2ccccc12`, the composite z-score in [1] was -0.219; in experiment [6], 0.823; in [7], 0.0421; with Torsin-1A (Homo sapiens) [8], -0.331; with Torsin-1A (Homo sapiens) [9] it was 0.406; in experiment [10] it was -0.165. The z-score is -4.9 (inactive) in experiment [2], 0.873 (inactive) in experiment [3], 1.14 (inactive) in [4] and 0.705 (inactive) in [5].

Regarding `COC(=O)[C@@]1(Cc2ccc(OC)cc2)[C@H]2c3cc(C(=O)N4CCCC4)n(CCO)c3C[C@H]2CN1C(=O)c1ccccc1`, the composite z-score in experiment [1] was 0.925; in experiment [6], 0.342; in experiment [7], 0.372; in the experiment with Torsin-1A (Homo sapiens) [8], -0.48; in the experiment with Torsin-1A (Homo sapiens) [9], 1.44; in [10], -0.645. Besides, the z-score is -0.794 (inactive) in [2], -0.14 (inactive) in experiment [3], 0.773 (inactive) in experiment [4] and 1.41 (inactive) in experiment [5].

For the origin of these results see PubChem BioAssay.
